# Experimental data as given in the supplement of paper PMC10849652.
# Of roughly 8,800 targets only a part is listed; those with a hit were picked by preference. About 0.5% of all pairs of compound and target were hits. Unmarked numbers belong to inactive results.
# What was measured:
# Assay in all cases: log2 fold change, soluble protein after heating vs DMSO (PISA); higher = thermal stabilisation; K562 lysate, 10 uM; active = over 0.2 and 3.5 SD of the protein, either way, in both replicates (recomputed)
# [1] = compound: CCCS(=O)(=O)Nc1ccc(F)c(C(=O)c2c[nH]c3ncc(-c4ccc(Cl)cc4)cc23)c1F [vemurafenib]
# Outline: (§1)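 Pellets of K562 cells were dounce-homogenised in PBS pH 7.4 with 1 mM MgCl2, and the crude extract was held at 1 mg/mL protein for a 30 min treatment with 10 μM compound. Aliquots were heated for 3 min over 48°C-58°C and pooled before NP-40 was added to 0.5% at 4°C. The supernatant from 21,000xg for 90 min was quantified by TMTpro 16plex LC-MS/MS with channel sums equalised. Values are reported from duplicates as log-two fold change in thermal stability relative to solvent controls.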
# [2] = compound: CCCS(=O)(=O)Nc1ccc(F)c(C(=O)c2c[nH]c3ncc(Cl)cc23)c1F
# Outline: as §1
# [3] = compound: CCN(CCCOc1ccc2c(Nc3cc(CC(=O)Nc4cccc(F)c4)[nH]n3)ncnc2c1)CCOP(=O)(O)O [barasertib]
# Outline: as §1
# [4] = compound: CC[C@@H]1C(=O)N(C)c2cnc(Nc3ccc(C(=O)NC4CCN(C)CC4)cc3OC)nc2N1C1CCCC1
# Outline: as §1
# [5] = compound: CC[C@@H]1C(=O)N(C)c2cnc(Nc3ccc(C(=O)N[C@H]4CC[C@H](N5CCN(CC6CC6)CC5)CC4)cc3OC)nc2N1C(C)C [volasertib]
# Outline: as §1
# [6] = compound: CCn1c(C(=O)N(C2CC2)C2CC2)cc2c3c(ncn3C)c(Nc3cc(C)n(C)n3)nc21
# Outline: as §1
# [7] = compound: CCn1cc(-c2ccnc3[nH]c(-c4cccc(CN(C)C)c4)cc23)c(-c2ccc(NC(=O)N(C)C)cc2)n1
# Outline: as §1
# [8] = compound: CN1CCC(CNc2ccc3ncc(-c4cccc(OC(F)(F)F)c4)n3n2)CC1
# Outline: as §1
# [9] = compound: CN1CCN(CCOc2cc(OC3CCOCC3)c3c(Nc4c(Cl)ccc5c4OCO5)ncnc3c2)CC1 [saracatinib]
# Outline: as §1
# [10] = compound: CN1CCN(c2nc(C3=C(c4c[nH]c5ccccc45)C(=O)NC3=O)c3ccccc3n2)CC1 [sotrastaurin]
# Outline: as §1
# [11] = compound: CN1CC[C@H](c2c(O)cc(O)c3c(=O)cc(-c4ccccc4Cl)oc23)[C@H](O)C1 [alvocidib]
# Outline: as §1
# [12] = compound: CN1CCc2c(c3ccccc3n2Cc2ccc(C(=O)NO)cc2)C1 [Tubastatin A]
# Outline: as §1
# [13] = compound: CNC(=O)C1=CC=CC=C1NC2=NC(=NC=C2Cl)NC3=C(C=C(C=C3)N4CCOCC4)OC
# Outline: as §1
# [14] = compound: CNC(=O)c1ccc(Nc2ncc(C(F)(F)F)c(NCc3nccnc3N(C)S(C)(=O)=O)n2)cc1 [defactinib]
# Outline: as §1
# [15] = compound: CNc1nc(-c2ccc3c(N)n[nH]c3c2)cc(N2C[C@@H](C(=O)NC3CCCCC3)CC[C@H]2C)n1
# Outline: as §1
# [16] = compound: COC(=O)N[C@@H](C)CNc1nccc(-c2cn(C(C)C)nc2-c2cc(Cl)cc(NS(C)(=O)=O)c2F)n1 [encorafenib]
# Outline: as §1
# [17] = compound: COC(=O)[C@H](CCSC)NC(=O)C1=C(C=C(C=C1)NC[C@H](CS)N)C2=CC=CC=C2
# Outline: as §1
# [18] = compound: COc1cc(Nc2ncc3c(n2)-c2ccc(Cl)cc2C(c2c(F)cccc2OC)=NC3)ccc1C(=O)O [alisertib]
# Outline: as §1
# [19] = compound: COc1cc2nc(-c3cc(F)ccc3O)nc(N[C@@H]3CNC[C@H]3C(C)(C)O)c2cc1OC
# Outline: as §1
# [20] = compound: COc1cc2ncnc(Nc3ccc(F)c(Cl)c3)c2cc1OCCCN1CCOCC1 [gefitinib]
# Outline: as §1
# UniProt Q9Y5N5, sequence (Q9Y5N5 whole entry, looked up, one chain of several): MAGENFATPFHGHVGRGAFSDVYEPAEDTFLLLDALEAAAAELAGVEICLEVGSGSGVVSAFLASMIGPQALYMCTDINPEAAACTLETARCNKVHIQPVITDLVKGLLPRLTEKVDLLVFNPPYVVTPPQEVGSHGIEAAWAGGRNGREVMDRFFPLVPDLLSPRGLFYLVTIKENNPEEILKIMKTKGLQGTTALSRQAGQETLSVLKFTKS
# UniProt Q99836, sequence (Q99836 whole entry, looked up): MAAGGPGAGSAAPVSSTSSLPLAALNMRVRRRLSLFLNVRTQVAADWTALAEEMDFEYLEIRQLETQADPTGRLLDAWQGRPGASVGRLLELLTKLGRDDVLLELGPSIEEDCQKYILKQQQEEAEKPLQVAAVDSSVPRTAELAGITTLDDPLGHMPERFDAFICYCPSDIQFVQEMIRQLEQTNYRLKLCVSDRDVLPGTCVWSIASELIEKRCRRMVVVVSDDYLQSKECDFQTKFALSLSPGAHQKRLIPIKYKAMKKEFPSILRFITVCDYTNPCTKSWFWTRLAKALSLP
# UniProt P35749, sequence (P35749 whole entry, looked up): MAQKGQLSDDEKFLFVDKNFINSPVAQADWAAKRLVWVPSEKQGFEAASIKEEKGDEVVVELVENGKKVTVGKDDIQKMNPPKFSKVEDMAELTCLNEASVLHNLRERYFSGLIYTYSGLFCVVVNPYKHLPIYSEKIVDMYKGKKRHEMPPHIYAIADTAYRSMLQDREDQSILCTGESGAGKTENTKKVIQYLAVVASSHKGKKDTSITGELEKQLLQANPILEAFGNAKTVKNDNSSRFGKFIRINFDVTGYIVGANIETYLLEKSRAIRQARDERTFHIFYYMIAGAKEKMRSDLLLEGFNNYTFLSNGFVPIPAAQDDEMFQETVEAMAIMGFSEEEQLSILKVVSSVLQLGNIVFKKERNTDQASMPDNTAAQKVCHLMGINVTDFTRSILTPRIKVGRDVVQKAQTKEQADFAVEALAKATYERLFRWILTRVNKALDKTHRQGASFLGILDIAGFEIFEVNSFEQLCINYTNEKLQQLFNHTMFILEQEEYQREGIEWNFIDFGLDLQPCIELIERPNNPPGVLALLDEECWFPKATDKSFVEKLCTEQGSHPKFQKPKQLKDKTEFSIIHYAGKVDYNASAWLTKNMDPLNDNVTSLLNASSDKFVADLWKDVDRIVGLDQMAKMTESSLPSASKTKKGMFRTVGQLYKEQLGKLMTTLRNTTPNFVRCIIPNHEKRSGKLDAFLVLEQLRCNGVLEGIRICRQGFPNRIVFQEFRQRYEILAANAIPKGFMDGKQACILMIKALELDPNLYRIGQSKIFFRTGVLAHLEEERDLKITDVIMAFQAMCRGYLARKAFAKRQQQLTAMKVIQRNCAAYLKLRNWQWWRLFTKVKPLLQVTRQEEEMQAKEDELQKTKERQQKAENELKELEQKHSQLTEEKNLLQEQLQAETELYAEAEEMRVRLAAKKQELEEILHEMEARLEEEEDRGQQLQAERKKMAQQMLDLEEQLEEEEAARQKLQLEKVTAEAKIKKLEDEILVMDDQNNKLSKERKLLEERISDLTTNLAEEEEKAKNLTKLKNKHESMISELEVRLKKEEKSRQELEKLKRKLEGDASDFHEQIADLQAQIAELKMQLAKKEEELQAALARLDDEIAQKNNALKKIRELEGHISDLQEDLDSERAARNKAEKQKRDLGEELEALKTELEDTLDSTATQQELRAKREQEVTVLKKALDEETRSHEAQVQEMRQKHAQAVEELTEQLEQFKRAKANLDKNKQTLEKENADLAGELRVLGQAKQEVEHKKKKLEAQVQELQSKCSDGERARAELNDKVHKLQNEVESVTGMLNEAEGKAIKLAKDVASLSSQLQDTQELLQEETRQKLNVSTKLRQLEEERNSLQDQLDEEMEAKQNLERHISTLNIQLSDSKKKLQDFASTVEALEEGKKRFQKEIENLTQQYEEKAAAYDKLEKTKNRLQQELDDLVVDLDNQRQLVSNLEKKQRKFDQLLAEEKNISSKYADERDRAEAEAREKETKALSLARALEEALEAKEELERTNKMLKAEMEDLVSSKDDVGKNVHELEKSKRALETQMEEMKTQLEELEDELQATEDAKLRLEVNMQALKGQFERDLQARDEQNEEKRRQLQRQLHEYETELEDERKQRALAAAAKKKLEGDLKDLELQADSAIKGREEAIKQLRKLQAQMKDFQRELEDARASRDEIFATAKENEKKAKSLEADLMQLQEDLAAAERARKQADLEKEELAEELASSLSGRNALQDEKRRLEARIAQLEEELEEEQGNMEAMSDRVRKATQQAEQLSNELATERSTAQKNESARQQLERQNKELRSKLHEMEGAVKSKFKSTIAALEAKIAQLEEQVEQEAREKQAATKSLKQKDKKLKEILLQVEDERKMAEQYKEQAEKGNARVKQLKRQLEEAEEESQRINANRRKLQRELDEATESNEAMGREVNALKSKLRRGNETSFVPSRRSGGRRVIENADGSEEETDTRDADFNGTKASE
# UniProt Q8TDX7, sequence (Q8TDX7 whole entry, looked up): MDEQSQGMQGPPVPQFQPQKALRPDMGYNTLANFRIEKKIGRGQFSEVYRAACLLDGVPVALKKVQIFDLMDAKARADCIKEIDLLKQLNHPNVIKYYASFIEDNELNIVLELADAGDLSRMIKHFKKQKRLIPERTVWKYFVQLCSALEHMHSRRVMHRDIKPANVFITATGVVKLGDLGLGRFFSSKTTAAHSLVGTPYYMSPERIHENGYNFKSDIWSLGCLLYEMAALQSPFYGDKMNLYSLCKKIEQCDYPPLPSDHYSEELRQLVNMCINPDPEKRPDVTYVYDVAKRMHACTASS
# UniProt Q5SRE5, sequence (Q5SRE5 whole entry, looked up): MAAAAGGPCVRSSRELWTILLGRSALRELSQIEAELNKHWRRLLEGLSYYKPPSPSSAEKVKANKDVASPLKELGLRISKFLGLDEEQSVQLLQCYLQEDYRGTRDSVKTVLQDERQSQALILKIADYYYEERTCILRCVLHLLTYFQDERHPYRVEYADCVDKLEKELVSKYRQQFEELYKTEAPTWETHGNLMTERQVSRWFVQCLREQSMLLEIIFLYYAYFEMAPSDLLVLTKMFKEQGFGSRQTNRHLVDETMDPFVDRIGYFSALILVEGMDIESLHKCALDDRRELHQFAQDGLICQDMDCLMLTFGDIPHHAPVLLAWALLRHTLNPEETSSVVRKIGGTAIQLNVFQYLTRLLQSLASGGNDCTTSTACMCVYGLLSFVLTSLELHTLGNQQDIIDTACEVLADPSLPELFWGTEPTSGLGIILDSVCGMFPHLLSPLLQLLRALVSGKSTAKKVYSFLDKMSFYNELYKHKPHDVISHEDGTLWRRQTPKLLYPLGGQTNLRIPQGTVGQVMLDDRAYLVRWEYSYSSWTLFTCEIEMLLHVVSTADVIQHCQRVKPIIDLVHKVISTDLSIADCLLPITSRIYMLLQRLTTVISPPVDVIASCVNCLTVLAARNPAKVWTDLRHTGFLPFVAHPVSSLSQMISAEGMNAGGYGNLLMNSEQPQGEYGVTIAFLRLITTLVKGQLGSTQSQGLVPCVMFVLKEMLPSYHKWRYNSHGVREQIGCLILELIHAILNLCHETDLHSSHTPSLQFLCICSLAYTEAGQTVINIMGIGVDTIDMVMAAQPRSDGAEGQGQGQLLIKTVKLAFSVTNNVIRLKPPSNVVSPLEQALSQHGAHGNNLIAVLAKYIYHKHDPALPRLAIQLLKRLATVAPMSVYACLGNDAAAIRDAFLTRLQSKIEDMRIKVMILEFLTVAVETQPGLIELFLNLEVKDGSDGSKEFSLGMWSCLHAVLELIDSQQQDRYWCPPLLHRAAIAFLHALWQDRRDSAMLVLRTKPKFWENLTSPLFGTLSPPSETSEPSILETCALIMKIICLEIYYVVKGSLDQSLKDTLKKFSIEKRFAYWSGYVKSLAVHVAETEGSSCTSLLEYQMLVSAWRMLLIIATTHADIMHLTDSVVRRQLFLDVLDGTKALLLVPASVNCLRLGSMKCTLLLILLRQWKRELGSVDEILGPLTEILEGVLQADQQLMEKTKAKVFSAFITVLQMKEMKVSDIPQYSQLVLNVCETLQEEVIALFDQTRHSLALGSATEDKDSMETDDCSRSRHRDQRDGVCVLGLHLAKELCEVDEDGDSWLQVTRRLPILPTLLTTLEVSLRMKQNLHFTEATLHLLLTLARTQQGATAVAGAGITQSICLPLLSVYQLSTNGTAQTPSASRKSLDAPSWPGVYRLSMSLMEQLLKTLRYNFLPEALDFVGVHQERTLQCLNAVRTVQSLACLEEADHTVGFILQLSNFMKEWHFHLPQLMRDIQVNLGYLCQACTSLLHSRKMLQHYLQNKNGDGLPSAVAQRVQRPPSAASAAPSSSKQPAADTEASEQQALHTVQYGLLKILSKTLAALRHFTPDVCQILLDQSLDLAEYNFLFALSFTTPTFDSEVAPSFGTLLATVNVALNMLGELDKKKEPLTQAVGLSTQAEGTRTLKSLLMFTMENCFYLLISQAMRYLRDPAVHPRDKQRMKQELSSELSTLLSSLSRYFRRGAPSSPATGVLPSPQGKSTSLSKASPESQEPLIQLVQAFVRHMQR
# UniProt Q99417, sequence (Q99417 whole entry, looked up): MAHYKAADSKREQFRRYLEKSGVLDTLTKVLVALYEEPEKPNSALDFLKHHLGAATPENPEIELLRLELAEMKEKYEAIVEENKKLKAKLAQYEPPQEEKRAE
# UniProt Q9HBL8, sequence (Q9HBL8 whole entry, looked up): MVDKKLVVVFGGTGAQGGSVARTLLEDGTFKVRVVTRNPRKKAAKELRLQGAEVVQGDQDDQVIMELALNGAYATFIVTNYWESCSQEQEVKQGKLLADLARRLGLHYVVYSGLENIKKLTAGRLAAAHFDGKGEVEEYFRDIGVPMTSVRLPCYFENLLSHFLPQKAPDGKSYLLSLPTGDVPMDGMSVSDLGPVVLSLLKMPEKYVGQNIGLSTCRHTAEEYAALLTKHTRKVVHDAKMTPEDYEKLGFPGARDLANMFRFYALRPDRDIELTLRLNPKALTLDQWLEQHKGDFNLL
# UniProt O00483, sequence (O00483 whole entry, looked up): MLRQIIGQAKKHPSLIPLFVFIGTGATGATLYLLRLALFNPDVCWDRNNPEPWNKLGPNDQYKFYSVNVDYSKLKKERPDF
Target,log2 fold change [1],log2 fold change [2],log2 fold change [3],log2 fold change [4],log2 fold change [5],log2 fold change [6],log2 fold change [7],log2 fold change [8],log2 fold change [9],log2 fold change [10],log2 fold change [11],log2 fold change [12],log2 fold change [13],log2 fold change [14],log2 fold change [15],log2 fold change [16],log2 fold change [17],log2 fold change [18],log2 fold change [19],log2 fold change [20]
NOC2L (UniProt Q9Y3T9),0.04,0.021,0.028,-0.029,-0.035,0.006,-0.079,-0.016,-0.078,0.05,-0.009,-0.066,0.043,0.121,0.257 (active),0.048,-0.02,0.01,0.06,-0.03
N6AMT1 (UniProt Q9Y5N5),0.201,-0.016,0.113,0.005,-0.04,0.006,-0.047,-0.048,0.019,0.038,0.062,0.026,0.048,0.361 (active),0.021,-0.011,0.069,-0.084,0.004,-0.045
NEK7 (UniProt Q8TDX7),0.086,0.024,0.002,-0.006,-0.091,-0.025,-0.13,0.041,0.013,0.04,-0.055,-0.113,0.552 (active),0.007,-0.013,0,0.003,0.038,0.057,-0.049
NFATC2 (UniProt Q13469),-0.029,0.032,0.011,0.03,-0.069,-0.006,0.011,-0.002,0.014,-0.016,-0.12,-0.118,0.021,-0.028,0.06,0.004,0.1,-0.047,-0.007,-0.025
NUP188 (UniProt Q5SRE5),-0.006,-0.006,0.074,-0.067,-0.077,0.05,-0.031,-0.045,0.029,0.021,0.004,-0.049,-0.018,0.038,-0.016,-0.045,0.043,-0.007,0.025,0.011
NIPBL (UniProt Q6KC79),-0.015,0.091,0.017,-0.081,-0.048,0.04,-0.004,-0.042,-0.001,0.004,-0.008,-0.183,-0.04,0.006,0,0.008,0.09,-0.066,0.035,0.027
MYCBP (UniProt Q99417),-0.001,0,0.16,-0.003,0.044,-0.007,-0.589 (active),0.189,0.021,0.035,-0.244,0.045,-0.02,0.022,-0.031,0.005,-0.069,0.022,-0.001,-0.029
NDUFA4 (UniProt O00483),-0.009,0.245,0.058,0.011,0.122,0.085,0.067,-0.134,0.018,-0.063,0.022,0.055,0.054,0.143,0.004,0.028,0.009,0.055,-0.079,-0.133
MYH11 isoform 2 (UniProt P35749),0.027,0.016,0.016,-0.011,-0.025,0.091,0.25 (active),-0.033,0.029,0.002,-0.042,-0.069,-0.028,-0.083,0.031,-0.002,0.07,0.002,-0.005,0.031
NDUFS1 isoform 2 (UniProt P28331),0.041,0.018,0.011,-0.032,-0.001,0.016,-0.006,-0.027,-0.004,0.054,0.008,-0.018,-0.024,0.028,0.014,-0.011,0.05,0.03,-0.025,-0.001
NCOR1 (UniProt O75376),-0.005,-0.01,0.018,0.043,0.002,-0.014,-0.002,-0.033,0.006,0.006,-0.028,-0.027,0.018,0.06,0.021,0.015,-0.007,0.01,0.018,-0.019
MYD88 isoform 6 (UniProt Q99836),-0.031,0.01,-0.002,-0.042,-0.075,0.022,-0.009,-0.013,0.009,0.05,0,-0.216,-0.006,0.013,0.001,0.003,-0.003,0.021,-0.005,-0.039
NADK2 (UniProt Q4G0N4),0.024,-0.013,0.034,0.078,0.008,-0.016,-0.019,0.02,-0.035,-0.036,-0.025,0.106,-0.036,0,0.04,-0.052,0.3 (active),-0.022,-0.004,-0.009
NUP98 (UniProt P52948),0.001,0.035,0.02,-0.005,-0.071,0.031,-0.062,0.019,0.073,-0.005,-0.019,-0.117,0.029,0.031,0.047,0.064,-0.04,0.01,0.017,0.011
NMRAL1 (UniProt Q9HBL8),-0.03,-0.023,0.178,0.045,-0.046,0.045,-0.092,0.053,0.011,-0.034,0,0.036,-0.044,-0.003,0.026,-0.003,0.406 (active),0.021,0.001,-0.002
PANK1 (UniProt Q8TE04),0.086,0.036,0.097,-0.231,-0.063,0.056,0.226,-0.253,0,0.052,0.002,0.025,0.051,-0.082,-0.076,0.312,0.173,0.001,-0.096,0.072
